Compounds with a hit are over-represented: about 8.8% of the library has one in this group of screens.
HT1080 IDH1KD tx – HT-1080 IDH1 knockdown cell toxicity (counter line); HT-1080 IDH1 knockdown viability, ATP luminescence, 48 h; Potency, µM (series often up to 46.1 µM), for the others: at the highest dose activity, negative = toxicity, actives largely listed as cytotoxic; actives 2% (n = 360,000); AID 686971;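 also: potency is read from the fitted curve at half-maximal effect; 0% = DMSO wells and -100% = cell-free medium wells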
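After a 2 h attachment period, IDH1KD HT-1080 cells took pin-transferred compound for 48 h at 37 °C; ATP-based luminescence after 10 min room-temperature reagent incubation reported viability.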
IL1B secr inh – blocks inflammasome-driven IL-1 beta release; AID 743279; THP-1 LPS/ATP IL-1B secretion, AlphaLISA, 16 h; hits give low values; activity change, % at 57.5 µM; actives 4.7% (n = 360,000); in the data active = activity change below about -50%; inconclusive = mostly about -30% to -49%
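Secreted IL-1B measured by AlphaLISA bead assay after 16 h compound exposure of THP-1 cells; compounds (final up to 57.5 uM) added 1 h before LPS (250 ng/mL) and ATP (1.25 mM) stimulation; lower signal means less secretion.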
KB-3-1 cytotox – KB-3-1 parental cell cytotoxicity | AID 1347075 | Potency, µM (titrated, usually from 46.1 µM), hits mostly cytotoxic | actives 1.4% (n = 400,000) | KB-3-1 viability, CellTiter-Glo ATP luminescence, 72 h; also: potency is read from the fitted curve at half-maximal effect; nearly all actives have a fitted effect of over 60% in size
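Cytotoxicity measured as CellTiter-Glo luminescence after 72 h at 37 C. Compound titrations were pinned onto drug-naive KB-3-1 parental adenocarcinoma cells grown in DMEM with 10% FBS, and normalized data fitted to concentration-response curves.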
KB-V1 MDR tox – KB-V1 MDR subline cytotoxicity | KB-V1 MDR cells viability, CellTiter-Glo, 72 h | Potency, µM (series often up to 46.1 µM), hits mostly cytotoxic | actives 3.4% (n = 400,000) | AID 1347076; also: potency is read from the fitted curve at half-maximal effect; nearly all actives have a fitted effect of over 60% in size
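In this primary screen, KB-V1 cells overexpressing P-gp are incubated with library compounds (lowest to highest concentration) for 72 h at 37 degrees C before a luminescent ATP viability read.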
HT1080NT lethal – kills 2HG-producing HT-1080-NT fibrosarcoma cells. HT-1080-NT fibrosarcoma viability, CellTiter-Glo ATP luminescence, 48 h. Potency, µM (titrated, usually from 46.1 µM), for the others: at the highest dose activity, negative = less viability, usual class: cytotoxic. actives 1.6% (n = 360,000);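 also: NT is the 2HG producing partner of a matched IDH1 knockdown line; potency is read from the fitted curve at half-maximal effect; 0% = DMSO-treated cells and -100% = media-only wells without cells; nearly all actives have a fitted effect of over 55% in size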
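Luminescent CellTiter-Glo readout after 48 hours of compound exposure at 37 degrees C defined viability of HT-1080-NT cells. Activity was normalized to DMSO wells and cell-free media wells; concentration-response curves were fitted and assigned curve classes.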
The depositor's hits bear a star; i = inactive; ? = inconclusive; nt = no result given. Unless noted, calls follow the shape of the dose curve; as a rule, active = well fitted curve in the direction sought with a large enough effect; inconclusive = small, poorly fitted or top-dose-only effect, or another doubt; inactive = no such curve, though single readings can be large; an effect the other way counts as inactive or inconclusive. Unless noted, % is scaled to controls: 0 for no effect and ±100 for the full control effect.

SMILES | HT1080 IDH1KD tx | IL1B secr inh | KB-3-1 cytotox | KB-V1 MDR tox | HT1080NT lethal
N/C(=N/OCC(=O)Nc1cccc2ccccc12)c1nonc1N | -4% | -10 | i | 15µM* | -13%
Cc1ccc(S(=O)(=O)N2CCN(C(=O)CCC(=O)NCc3ccc(F)cc3)CC2)cc1 | -3% | 26 | i | i | -4%
Oc1ccccc1N=Nc1nc(-c2ccccc2)c(-c2ccccc2)[nH]1 | ? | -9 | i | 0.92µM* | ?
COc1ccc(N2Cc3cccc(C(=O)Nc4ccc(C(C)C)cc4)c3C2=O)cc1 | nt | nt | i | i | nt
COc1ccc(NC(=O)C2(C)Cc3c(-c4cccc(C(N)=O)c4)ccnc3O2)cn1 (stereo not drawn) | 4.6µM* | 29 | 9.2µM* | i | ?
S=C(Nc1ccc(Cl)cc1)NC1CCN(Cc2ccccc2)CC1 | -1% | -94* | ? | i | 4%
COCCNc1nc(-c2cc(F)ccc2C)c2sc(-c3ccccc3)cc2n1 | -17% | -82* | i | i | -16%
CC1CCN(CCCNC(=O)c2cc3c(Cl)nc4ccccc4c3s2)CC1 | -2% | -70* | i | i | ?
Cc1nc(N)nc(N)c1CCCc1ccc(Cl)c(Cl)c1 | 1.2µM* | -104* | ? | ? | 8.2µM*
CCN(CC)c1ccc(C=Nc2cccc(S(=O)(=O)N3CCOCC3)c2)c(O)c1 | 1% | -8 | i | ? | 5%
COc1ccc(-c2nnc3ccc(SC(C)C)nn23)cc1OC | nt | nt | i | 21µM* | nt
CCN1CCN(c2nc(SC)nc3sc4c(c23)CC(C)(C)OC4)CC1 | 2% | 4 | i | 8.2µM* | -1%
CCCCSC1=N/C(=C/c2ccsc2)C(=O)N1c1ccccc1 | -3% | -2 | i | 16µM* | 8%
Nc1[nH]c(=O)[nH]c(=O)c1N=Nc1ccc(C(=O)O)cc1 | -1% | 0 | i | i | 2%
Cc1ccc(Cn2nc(C)c(NC(=O)c3cc(-c4ccc5c(c4)OCO5)on3)c2C)cc1 | ? | 3 | i | i | 8.9µM*
O=C(NC(=S)N1CCN(c2ccc(C(F)(F)F)cc2[N+](=O)[O-])CC1)c1cccs1 | -20% | -1 | i | 15µM* | -5%
CN1CCN(CCNC(=O)c2ccc(CS(=O)c3ccc(Br)cc3)o2)CC1 (stereo not drawn) | -4% | 17 | i | i | 7%
O=[N+]([O-])c1cc(Cl)cc(/C=N/NC(=S)Nc2ccc(S(=O)(=O)N3CCOCC3)cc2)c1O | 3.7µM* | 124 | ? | i | ?
Cn1cccc1C(=O)NC(=O)COC(=O)c1cc(Cl)ccc1[N+](=O)[O-] | 0% | 19 | i | i | 1%
COc1ccc(N2CCN(C(=O)Cc3ncc(C(F)(F)F)cc3Cl)CC2)cc1 | 0% | 51 | i | 21µM* | -2%
c1ccc(-n2nnnc2-c2cnc(-c3ccncc3)nc2-c2cccs2)cc1 | -2% | -8 | i | ? | -4%
CCn1cc2nc(SCc3cccc(C(F)(F)F)c3)n(Cc3ccc(OC)cc3)c(=O)c2n1 | nt | nt | i | 18µM* | nt
CC(=O)c1cccc(-c2ccnc3c2CC(C(=O)NCC2CCOCC2)O3)c1 (stereo not drawn) | ? | 20 | 4.6µM* | i | ?
CCCC(=O)Nc1cc(-c2nc3cccnc3s2)ccc1C | nt | nt | i | i | nt
COc1ccc(CCNC(=O)c2ccc(CS(=O)(=O)c3ccc(Cl)cc3)o2)cc1OC | -29% | ? | i | 2.6µM* | -7%
COc1ccc(-n2c(SCC(=O)N3CCCCC3)nc3ccccc3c2=O)cc1 | 13% | 7 | i | i | -18%
CC1CCCCN1S(=O)(=O)c1ccc(N(C(=O)c2cnccn2)C(C(=O)NC2CCCC2)c2cccs2)cc1 (stereo not drawn) | 2% | -8 | i | i | 2%
Cc1cccc(-c2nc(CS(=O)CC(=O)NC3CCCC(C)C3C)c(C)o2)c1 (stereo not drawn) | -1% | 8 | i | i | 6%
